Only some compounds are listed: those with a hit (about 18% of all), similar ones and a draw of the others.
TDP1 cell noCPT: qHTS for Inhibitors of human tyrosyl-DNA phosphodiesterase 1 (TDP1): qHTS in cells in absence of CPT; AID 686978, 2013; Potency, µM (doses to about 46.2 µM), for the others: top-dose activity change, negative = growth inhibition, hits mostly inhibitors; 420,000 tested, 15% active; DT40 Tdp1-/- hTDP1 cells, no CPT, ATP luminescence, 48 h; also: potency is read from the fitted curve at half-maximal effect; nearly all actives have a fitted effect of over 55% in size
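DT40 Tdp1-/-;hTDP1 cells, no CPT (DMSO vehicle only), 400 cells/well; compounds pin-transferred; ≥48 hr, 37 °C; CellTiter-Glo 30 min RT dark, luminescence read.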
RORgamma inh: inhibitors of mouse ROR gamma transcriptional activity. Drosophila S2 Gal4-RORgamma UAS-luciferase reporter, 20 h. Potency, µM (doses to about 53.6 µM), for inactives: top-dose activity change, negative = inhibition, actives largely listed as inhibitors. 310,000 tested, 5.4% active; also: potency is read from the fitted curve at half-maximal effect; nearly all actives have a fitted effect of over 60% in size
Target sequence (P51450 whole entry, looked up, the tested form may be a part): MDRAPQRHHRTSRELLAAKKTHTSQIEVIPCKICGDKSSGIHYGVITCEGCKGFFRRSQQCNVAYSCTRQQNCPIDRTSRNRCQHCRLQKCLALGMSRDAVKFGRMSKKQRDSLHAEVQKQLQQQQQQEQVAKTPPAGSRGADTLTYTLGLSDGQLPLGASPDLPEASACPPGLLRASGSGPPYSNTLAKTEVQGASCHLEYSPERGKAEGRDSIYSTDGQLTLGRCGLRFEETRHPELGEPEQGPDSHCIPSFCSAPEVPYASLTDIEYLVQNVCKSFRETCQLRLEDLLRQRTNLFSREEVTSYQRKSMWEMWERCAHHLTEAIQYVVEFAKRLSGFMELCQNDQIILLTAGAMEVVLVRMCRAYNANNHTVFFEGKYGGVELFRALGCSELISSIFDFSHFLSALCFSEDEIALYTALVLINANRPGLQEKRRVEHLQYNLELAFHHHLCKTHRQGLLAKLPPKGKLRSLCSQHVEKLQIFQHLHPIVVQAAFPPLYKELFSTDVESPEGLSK
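Compounds are pin-transferred onto Drosophila Schneider cells expressing a copper-inducible Gal4–ROR gamma transactivation domain fusion. After 1 hr, copper sulfate is added to 700 uM final; luciferase is read 20 hr later.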
LDHA block: blocks human lactate dehydrogenase A; activity change, % (values are at about 110 or 230 µM); AID 1347041; P00338; purified LDHA, NADH/diaphorase-resazurin fluorescence; active compounds read low; 480,000 tested, 0.15% active; in the data active = activity change below about -30%; inconclusive = mostly about -25% to -30%;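 also: plate controls were DMSO wells for no effect and wells without enzyme for full effect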
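Enzyme activity of human lactate dehydrogenase 5 (2 nM; 0.06 mM NADH, 0.2 mM pyruvate, 5 min, RT) is measured via a resazurin/diaphorase fluorescence readout of residual NADH.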
IL-1B inflam inh: inhibitors of inflammasome signaling (IL-1 beta secretion). activity change, % at 57.5 µM. 360,000 tested, 4.7% active. THP-1 LPS/ATP IL-1B secretion, AlphaLISA, 16 h; active compounds read low; in the data active = activity change below about -50%; inconclusive = mostly about -30% to -49%
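Secreted IL-1B measured by AlphaLISA bead assay after 16 h compound exposure of THP-1 cells; compounds (final up to 57.5 uM) added 1 h before LPS (250 ng/mL) and ATP (1.25 mM) stimulation; lower signal means less secretion.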
VP16 counter: Gal4-VP16 reporter inhibition counter-screen; Drosophila S2 Gal4-VP16 UAS-luciferase, luminescence, 20 h; Potency, µM (titrated, usually from 53.6 µM), inactives show top-dose activity, negative = inhibition, hits mostly inhibitors; 310,000 tested, 3.5% active;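 also: Gal4-VP16 expression switched on by copper sulfate through the metallothionein promoter; potency is read from the fitted curve at half-maximal effect; nearly all actives have a fitted effect of over 50% in size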
DT40 TDP1 CPT: DT40-hTDP1 cell growth loss with CPT; Potency, µM (top dose mostly 46.2 µM), inactives show at the highest dose activity change, negative = growth inhibition, hits mostly inhibitors; chicken DT40 Tdp1-/-;hTDP1 cells + 20 nM CPT, ATP luminescence, 48 h; 420,000 tested, 12% active; AID 686979; also: potency is read from the fitted curve at half-maximal effect; nearly all actives have a fitted effect of over 55% in size
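Chicken DT40 Tdp1-/- cells complemented with human TDP1, 400 cells/well, exposed to compounds plus 20 nM camptothecin for at least 48 h at 37 C; viability read as ATP content by CellTiter-Glo luminescence.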
* hit, by the source's call; ? = inconclusive; . = no result given; [ ] = another dose, or the depositor's remark. Unless noted, calls follow the shape of the dose curve; as a rule, active = well fitted curve in the direction sought with a large enough effect; inconclusive = small, poorly fitted or top-dose-only effect, or another doubt; inactive = no such curve, though single readings can be large; an effect the other way counts as inactive or inconclusive. Unless noted, % is scaled to controls: 0 for no effect and ±100 for the full control effect.

SMILES	TDP1 cell noCPT	RORgamma inh	LDHA block	IL-1B inflam inh	VP16 counter	DT40 TDP1 CPT
CCCC(=O)Nc1ccc(OCC)c2ncccc12	.	.	86.0	.	.	.
CN(C)c1ccc(/C=C/C(=O)c2cccc(Br)c2)cc1	20.6µM*	23.3%	-1.0	?	1.2%	14.6µM*
CCCNc1nc2ccccc2nc1C(=O)Nc1cccc(C)c1C	.	.	-4.4	.	.	.
CC(=O)Nc1cc(F)ccc1-c1csc(NC(=O)CCc2ccccc2)n1	.	.	-4.6	.	.	.
C=CC[C@@H](CC(=O)N(CCO)Cc1ccccc1)C(=O)N[C@@H](COC(=O)[C@@H](CC=C)Cc1ccc(F)cc1)Cc1c[nH]c2ccccc12	16.4µM*	.	1.3	-52.0*	.	?
CCOC(=O)C1=CCN(S(=O)(=O)c2ccc(Cl)cc2)C1c1ccccc1 (stereo not drawn)	?	.	-5.3	8.1	.	?
CCC(CC)c1nnc(NC(=O)CCS(=O)(=O)Cc2ccccc2)s1	14.6µM*	10.5%	-0.9	-17.6	-16.3%	?
CCOc1ccc(CCNc2ncnc3onc(-c4ccc(F)cc4)c23)cc1OCC	23.1µM*	.	-1.8	.	.	?
COc1ccc(OC)c(CNC(=O)c2ccc3c(c2)c(C)c(C)n3Cc2ccc(Cl)cc2)c1	?	.	-5.0	.	.	16.4µM*
Cc1ccccc1Cn1nc(C)c(NC(=O)c2noc3c2CC(C(C)(C)C)CC3)c1C (stereo not drawn)	?	?	-4.3	?	-4.2%	?
CSC1=N/C(=C\c2ccco2)C(=O)S1	.	.	10.4	.	.	.
Cc1ccc(/C=C/c2nc3ccccc3c(=O)n2CCc2ccccc2)cc1	16.4µM*	5.0%	1.5	-19.7	-11.7%	?
COc1ccc(CN2C(=O)C(CC(=O)NCc3ccco3)CC(C(=O)N(C)C)=C2C)cc1 (stereo not drawn)	-20.8%	.	-0.6	23.9	.	-12.3%
COc1ccc(CCNC(=O)CCCn2c(=O)c3ccccc3n(CC(=O)Nc3cccc(C)c3)c2=O)cc1OC	18.4µM*	.	-17.4	.	.	?
COc1ccccc1C(=O)NCCC(=O)N1CCN(c2ccccc2O)CC1	-20.0%	.	0.0	-10.9	.	-13.5%
CSc1nc(N)nc(SCC(=O)C23CC4CC(CC(C4)C2)C3)c1C#N	18.4µM*	?	1.1	-20.8	-16.4%	?
Cc1csc(/C(C#N)=C\c2cccc3c2OCCCO3)n1	.	.	9.3	.	.	.
COc1ccc(Nc2nc(NCc3ccco3)nc(N/N=C/c3ccccc3)n2)cc1	?	10.1%	-5.8	-4.2	-17.5%	?
Cc1cc(C(=O)CN(C)CC(=O)Nc2ccccc2Cl)c(C)n1CCc1cccs1	.	.	7.6	.	.	.
CCOc1ccccc1N1CN(C2CCCCC2)CNC1=S	-9.4%	3.16µM*	-5.6	-6.4	14.1µM*	-4.9%
COc1cc(/C=N/NC(=O)c2cccc([N+](=O)[O-])c2)cc(OC)c1O	?	-18.3%	3.5	-4.0	8.4%	-22.7%
O=C(NCC(c1cccnc1)N1CCc2ccccc21)C(=O)Nc1ccccc1F (stereo not drawn)	?	.	7.8	.	.	7.31µM*
CCNC(=S)Nc1ccc(Oc2ccccc2)cc1	18.4µM*	.	1.8	-1.7	.	?
CCOC(=O)Cn1c(C(F)(F)F)nc2nc(Cl)c(Cl)nc21	-28.4%	.	8.4	-92.5*	.	4.3%
CCNc1nc(NCC)nc(N/N=C(\C)c2ccc(OC)cc2)n1	?	7.08µM*	-15.0	-15.5	?	?
SMILES	TDP1 cell noCPT	RORgamma inh	LDHA block	IL-1B inflam inh	VP16 counter	DT40 TDP1 CPT
COc1ccc(C(CNC(=O)c2cccc(S(=O)(=O)N3CCCC(C)C3)c2)N(C)C)cc1 (stereo not drawn)	-22.8%	.	-13.6	-54.8*	.	?
O=C(Nc1ccon1)c1ccc(F)c(S(=O)(=O)N2CCCCC2)c1	?	20.6%	-2.0	12.1	-6.2%	-8.0%
N#Cc1ccsc1NC(=O)c1ccccn1	?	2.82µM*	1.5	-10.5	5.01µM*	?
CCCCCc1ccc(-c2ccc(C3CCC(CCC)CC3)c(F)c2)nc1 (stereo not drawn)	.	.	2.1	.	.	.
CC(Nc1ccc(F)cc1)c1nc(-c2ccco2)no1 (stereo not drawn)	.	.	7.2	.	.	.
c1ccc(N=NC2=NN(c3ccccc3)CS2)cc1	5.8µM*	.	2.2	-16.8	.	?
O=C(N/N=C/c1ccc2nccnc2c1)c1ccccc1O	.	6.31µM*	.	.	?	.
Nc1ccccc1C(=O)N=Nc1[nH]c(N)c2ccccc12	-17.3%	?	1.3	-3.6	-27.1%	-8.8%
COc1ccc(OC)c(NC(=O)Cn2c(=O)cc(-c3ccccc3)c3c(C)nn(C)c32)c1	20.6µM*	.	-0.2	.	.	?
CCC1Oc2ccccc2N(CC(=O)NCc2ccc(C)cc2)C1=O (stereo not drawn)	?	.	-5.5	.	.	?
CC1CCCC(NC(=O)Cn2c(Cl)nc3c2c(=O)n(C)c(=O)n3C)C1C (stereo not drawn)	20.6µM*	.	-12.4	31.0	.	?
Cc1ccc(C(=O)c2ccccc2C(=O)OCC(=O)NC(=O)NC(C)(C)C)cc1	-25.5%	10.0%	0.4	19.8	0.0%	-15.6%
COc1ccc(CC2C(=O)Nc3ccc(Br)cc32)cc1 (stereo not drawn)	.	.	-24.5	.	.	.

Screening data deposited in PubChem BioAssay by National Center for Advancing Translational Sciences (NCATS).
